About 180 (0.051%) of roughly 350,000 compounds were called active.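 Rule for the calls: active = mean replicate inhibition above about 25%, with every replicate also reaching it (limit read from the data, passing the limit was not always enough); inconclusive = only one of those two criteria met; inactive = neither criterion met.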 The full list was thinned out, with actives kept by preference.
Each compound was assayed against Protein disulfide-isomerase A6 (Homo sapiens) (UniProt Q15084) (assay: ERp5 (PDIA6) reductase activity blockers – biochemical, turbidity, absorbance 650 nm, single point, primary screen (AID 651711)). Details: ERp5 insulin aggregation, 90 min, at 9.99 µM, active compounds read high.
Chain of Protein disulfide-isomerase A6 (Homo sapiens) (Q15084 whole entry, looked up): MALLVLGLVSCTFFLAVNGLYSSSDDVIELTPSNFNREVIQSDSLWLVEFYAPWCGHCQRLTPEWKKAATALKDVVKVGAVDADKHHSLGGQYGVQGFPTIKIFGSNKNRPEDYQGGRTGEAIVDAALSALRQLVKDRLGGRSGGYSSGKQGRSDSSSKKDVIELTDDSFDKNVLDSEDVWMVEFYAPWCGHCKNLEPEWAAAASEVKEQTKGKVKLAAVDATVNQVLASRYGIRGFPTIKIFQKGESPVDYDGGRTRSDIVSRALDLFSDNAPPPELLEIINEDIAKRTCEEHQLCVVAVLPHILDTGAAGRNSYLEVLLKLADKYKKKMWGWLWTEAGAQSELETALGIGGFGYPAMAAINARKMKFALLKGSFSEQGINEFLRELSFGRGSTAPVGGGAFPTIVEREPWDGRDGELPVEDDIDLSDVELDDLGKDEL

inhibition, inactive:
Cc1cccc(-c2ccccc2[C@@H]2[C@H](C#N)N(c3ncc(-c4ccccc4)s3)[C@H]2CO)c1 5.5%
CCCN1C[C@H](C)[C@@H](OC)CN(C)C(=O)c2cc(NS(=O)(=O)CC)ccc2OC[C@H]1C -4.64%
O=C(c1ccncc1)N1C[C@H]2[C@@H](c3ccccc31)[C@H](CO)N2Cc1ccc(F)cc1 -3.32%
COc1ccc2c3c(n(C)c2c1)[C@@H](CO)N(CC1CC1)CC31CN(C(=O)c2cccc(F)c2)C1 -2.91%
COc1ccc(CCN2C(=O)[C@@]3(Cc4ccccc42)c2ccccc2C(=O)N(Cc2ccccc2C(F)(F)F)[C@H]3c2ccc(CO)cc2)cc1 4.71%
CC(C)C#Cc1cnc2c(c1)C(=O)N([C@H](C)CO)C[C@@H](C)[C@H](CN(C)Cc1ccccc1)O2 -2.64%
C[C@H](CO)N1C[C@H](C)[C@H](CN(C)S(=O)(=O)c2cccc(F)c2)OCc2cnnn2CCCC1=O -5.61%
Cc1ccc(S(=O)(=O)N(C)C[C@@H]2Oc3ccc(NC(=O)c4ccncc4)cc3CC(=O)N([C@H](C)CO)C[C@H]2C)cc1 -4.73%
COc1ccc2c3c(n(C)c2c1)[C@@H](CO)N(C(=O)c1ccc(F)cc1)CC31CN(C(=O)c2ccc(F)cc2)C1 1.03%
O=C(Cc1cccnc1)N1CC(=O)N2[C@@H](CO)[C@H](c3ccc(C#CC4CC4)cc3)[C@@H]2C1 1.76%
COc1ccc(S(=O)(=O)N(C)C[C@H]2Oc3ccc(N(C)C)cc3C(=O)N([C@@H](C)CO)C[C@@H]2C)cc1 -9.71%
COCCNC(=O)C[C@@H]1CC[C@H]2[C@H](COc3ccc(NS(=O)(=O)c4ccc(Cl)cc4)cc3C(=O)N2C)O1 6.32%
O=C(C[C@@H]1CC[C@H](NC(=O)NC2CCCCC2)[C@H](CO)O1)NCc1ccc(F)cc1 -0.201%
CCCNC(=O)N(C)C[C@H]1Oc2cc(-c3ccncc3)ccc2S(=O)(=O)N([C@H](C)CO)C[C@@H]1C 1.24%
O=C(N[C@@H]1CC[C@@H](CC(=O)N2CCc3ccccc3C2)O[C@H]1CO)C1CCC1 -0.402%
CO[C@@H]1CN(C)C(=O)c2ccc(NC(=O)NC(C)C)cc2OC[C@@H](C)N(Cc2ccc(-c3ccccn3)cc2)C[C@H]1C -3.96%
C[C@H](CO)N1C[C@H](C)[C@@H](CN(C)CC2CC2)OCCCC[C@H](C)Oc2ccc(NC(=O)Nc3ccccc3)cc2C1=O 2.55%
COc1ccc(S(=O)(=O)N2CC[C@@H]3[C@H](CO)Nc4ccc(C#Cc5cccc(OC)c5)cc4[C@@H]32)cc1 4.05%
CCCN1C[C@@H](C)[C@@H](OC)CN(C)C(=O)c2ccc(NC(=O)CC(F)(F)F)cc2OC[C@H]1C 9.49%
Cc1ccccc1C(=O)N[C@H](C(=O)N1CCC[C@H]1C(=O)NCc1ccccc1)C(C)C 5.11%
CN1C(=O)c2cc(NC(=O)c3cnccn3)ccc2OC[C@H]2O[C@@H](CC(=O)NCC3CCCCC3)CC[C@@H]21 -4.79%

From PubChem BioAssay AID651711 (Broad Institute, 2012)
